# In ChEMBL document CHEMBL4513216, “Probing the Open Global Health Chemical Diversity Library for Multistage-Active Starting Points for Next-Generation Antimalarials” (ACS Infect Dis, 2020):
# In all, about 69,000 compounds went through this assay and about 8,600 (12%) showed an effect of 50% or more. This excerpt belongs to a sample that is enriched for strong results.
# Tested on: Plasmodium berghei
# Experiment: Screen against P. berghei liver stage (PbLuc), transformed with Luciferase, at 10uM
# Type: functional, HepG2
# Settings: tested at 10 uM
row,SMILES,INHIBITION [%]
1,COc1ccc(NC(=O)CCN2CC=C(c3cnn(C)c3)CC2)c(C)c1,11.5
2,NCC1[C@H]2CN(Cc3ccccc3)C[C@@H]12 (stereo partly drawn),5.73
3,CN(CCn1ccc2ccccc21)C(=O)CS(C)(=O)=O,34.1
4,c1ccc(-n2ccc(CNCC3CCCN3c3cccnn3)n2)cc1 (stereo not drawn),16.9
5,N#CCCN(Cc1ccco1)C(=O)C1CCCc2ccccc21 (stereo not drawn),24.2
6,CCn1cc2c(n1)CN(CC1CC1)CC2COCC1CC1 (stereo not drawn),19.3
7,O=C(C1=CCCC1)N1C[C@@H]2COC[C@]2(COc2cccnc2)C1,33
8,COCCN1C(=O)[C@@H]2CC[C@H]1CN(C(=O)COc1ccc(F)c(Cl)c1)C2,-102
9,Cc1cnn(C2CCCN(C(=O)CCc3nccs3)C2)c1 (stereo not drawn),63.9
10,O=C(Nc1cccnc1N1CCSCC1)c1ccc2c(c1)CCO2,39.6
11,CCNc1ncc(-c2cc(-c3ccn(C)c3)nc(N)c2C#N)cn1,36
12,Cc1c(F)cccc1S(=O)(=O)Nc1noc(C(C)C)n1,10.2
13,COC(=O)C(c1cc(F)ccc1F)N(C)C(=O)c1cnccn1 (stereo not drawn),48.4
14,Cc1ncncc1C(=O)N1CCC(O)(CN(C)Cc2ccc(F)cc2)C1 (stereo not drawn),6.32
15,CCc1ccc(C(=O)N2CCCN(Cc3csc(CC)n3)CC2)o1,-7.25
16,Cc1csc2c(N3CCC(NCCCC4CCOC4)CC3)ncnc12 (stereo not drawn),55.8
17,COc1cccc(S(=O)(=O)CCN2CCCN(C(C)=O)CC2)c1,45.8
18,CC(C)(C)C(=O)N1CCCC(c2ncncc2-c2ccncc2)C1 (stereo not drawn),49.6
19,O=C1NCCCC1NC(=O)C1(c2cccc(Cl)c2)CCC1 (stereo not drawn),-2.27
20,CCNc1ncc(CN2CCOC(Cc3cccc(OC)c3)C2)cn1 (stereo not drawn),15.2
21,COC(=O)c1ccc(OC)c(Cn2cc(N)cn2)c1,18.9
22,O=C(NCc1cncc2c1CCN(Cc1ccccc1)C2)C1CC1,-27.9

row,SMILES,INHIBITION [%]
1,Fc1ccc(-c2cnc(CN3CCOC(Cn4cccn4)C3)o2)cc1 (stereo not drawn),-21.8
2,COc1ccc(F)c(NCc2ccc(C(=O)N(C)C)[nH]2)c1,-22.6
3,Cc1ccccc1C(C)NC(=O)c1ccc(=O)n(C)c1 (stereo not drawn),25.5
4,CCc1ccc(CN2C[C@H](OCC(=O)N(C)C)[C@H]3COC[C@H]32)o1,26.5
5,O=C(Nc1ccc(F)c(F)c1)N1CCC2(CCC(=O)N(C3CC3)C2)CC1,36
6,COc1ccc(CC(=O)N2CCCCC2Cn2cccn2)cc1OC (stereo not drawn),0.79
7,Cc1ccoc1C(=O)N1C[C@@H](OCC2CCOCC2)[C@H]2OCCC[C@H]21,57.1
8,Cc1ccc(-c2cc(C(=O)NCCCc3csc(N)n3)[nH]n2)o1,64.6
9,COCC(=O)N1CCCC(c2cc(C(F)F)n3ncnc3n2)C1 (stereo not drawn),59.3
10,CC(C(=O)NCCc1cccs1)N1CCC(n2ccnc2)CC1 (stereo not drawn),42.1
11,O=C(c1cccnc1N1CCOCC1)N1CCCC(n2cncn2)C1 (stereo not drawn),36.1
12,CCOC(=O)CNC(=O)c1cc(-c2ccccc2)nc2ncnn12,-5.22
13,CN(C(=O)CCc1ccncc1)C1CCCN(CCc2ccccc2)C1 (stereo not drawn),-8.07
14,COc1ccc(C(O)CNC(=O)NCc2c(C)cc(C)[nH]c2=O)cc1 (stereo not drawn),16.9
15,Cc1noc(-c2ccnc(N3CCC(N4CCCC4)CC3)c2)n1,48.5
16,COc1ccccc1CNC(=O)CNc1ccccc1C(C)=O,-33.4
17,COc1ccc2c(c1)C(C(=O)NCCN1CCNC1=O)CC(=O)N2 (stereo not drawn),5.36
18,NC(=O)COc1cccc(CN2CCc3cncnc3C2)c1,11.2
19,Cc1cnc(C(=O)N2CCC3(CCN3Cc3ccc(F)cc3)C2)cn1 (stereo not drawn),53.9
20,COc1cccc(N2CCN(CCC(=O)NC3CCCC3)CC2)c1,24.5
21,Cc1ccc(CNCC2CNc3cc(C)nn3C2)cn1 (stereo not drawn),33.35
22,CCn1nc(C)c(CN(C)S(=O)(=O)c2cnn(C)c2)c1C,6.83

row,SMILES,INHIBITION [%]
1,CCSCC(C)NCc1cn2ccccc2n1 (stereo not drawn),-20
2,CCS(=O)(=O)NC[C@]12COC[C@H]1CN(Cc1sccc1C)C2,28.7
3,NC(=O)c1nc(COc2ccc3c(c2)OCO3)no1,-83.7
4,COCCN1CCCc2sc(C(=O)Nc3ccc(C)nc3)nc21,16.9
5,c1cnc(Nc2ccc(C3CCCCN3)cn2)cn1 (stereo not drawn),-15.1
6,Cc1cccc(CN2C[C@@H]3COC[C@]3(CNC(=O)c3ccccc3)C2)n1,38.3
7,CCc1cnc2c(c1Nc1ccc3c(c1)OCO3)c(=O)n(C)c(=O)n2C,4.35
8,Cc1ccc(N2CCO[C@H]3CN(Cc4ccoc4)C[C@H]32)nn1,41.6
9,CCc1nccn1C1CCCN(C(=O)c2cnc3onc(C)c3c2)C1 (stereo not drawn),66.4
10,Cc1nn(C)cc1-c1cc(C(F)F)n2nc(CCC(=O)O)nc2n1,21.9
11,O=C(c1cccc2cccnc12)N1CCCC(n2ccnc2)C1 (stereo not drawn),17.02
12,CCOCC1CC2(CCN(C(=O)c3ccc4ccccc4n3)CC2)CO1 (stereo not drawn),-33.9
13,CCOCC(O)CN1CCN(C(=O)C2CCC2)CC1 (stereo not drawn),-14.6
14,Cc1ccccc1C1CCCN1C(=O)CN1CC2(CCNCC2)OC1=O (stereo not drawn),50.1
15,Cc1cc(C)nc(C2CCN(C(=O)CCn3ncc4ccccc43)C2)n1 (stereo not drawn),9.93
16,NC(=O)CSc1ccccc1NC(=O)C1CCCCC1,21.1
17,CCc1noc(C(C)N2CCN(Cc3noc(C)n3)CC2)n1 (stereo not drawn),61.3
18,CCOC(=O)Cn1ccc(O)c(Cc2ccc(Cl)cc2Cl)c1=O,1.95
19,CS(=O)(=O)NC1CCN(Cc2coc(-c3ccccc3)n2)CC1,30.4
20,CN1CC2(CCN(C(=O)c3ccc(=O)n(C)c3)CC2)CC1=O,50.5
21,CSc1ccc(NCc2csc(CS(C)(=O)=O)n2)cc1F,17
22,CCCc1nnc2sc(C3CCS(=O)(=O)CC3)nn12,33

row,SMILES,INHIBITION [%]
1,CCN1CCN(CCNC(=O)c2ccn(-c3ccc(F)cc3)n2)CC1,60.2
2,O=C(Nc1ccc(CC(=O)N2CCCC2)cc1)NC1CC1,36.2
3,O=C(c1ccsc1)N1C[C@@H]2CCN(c3cccnc3)C[C@@H]2C1,77.7
4,O=C(O)[C@]12CCCN(C3CCOC3)C[C@H]1CN(c1ncccn1)C2 (stereo partly drawn),31.2
5,O=C1[C@@H]2CN(c3ncccc3Cl)C[C@]2(C(=O)O)CN1CC1CC1,39.1
6,Cn1cc(C2CCCN2C(=O)CCCc2ccccn2)cn1 (stereo not drawn),62.6
7,CC(C)OC(=O)CNC(=O)Nc1ccc(-c2nc(C(C)C)no2)cc1,-17.8
8,O=C(O)c1cn(CC2CCCN(c3cnc4ccccc4n3)C2)nn1 (stereo not drawn),6.24
9,CCC(=O)N1CCC2(CC1)CC(N1CCOCC1)c1cc(C)ccc12 (stereo not drawn),61.8
10,CCN1CCCCC1C(=O)N1CCN(C(=O)OC)CC1 (stereo not drawn),29.9
11,CN1[C@H](CN2CCCC2)C[C@@H]2CN(Cc3ccoc3)CC[C@@H]21,-14.3
12,N#Cc1c(-c2ccccc2)csc1N,49.7
13,CN(CCC#N)C(=O)Cn1cnc2c(Br)cccc2c1=O,11.9
14,CN(C)CC(=O)N1CCC2(CC1)CN(c1ccsc1)C(=O)CO2,47.2
15,CCCc1cc(C(=O)N2C[C@H](O)[C@@H](N3CCCC3)C2)ccn1,55.2
16,CN(Cc1ccc(F)cc1)C(=O)CN1CCCC(Cn2cncn2)C1 (stereo not drawn),11.6
17,Cc1ccc(CN2CCc3ncnc(C4CCOC4)c3CC2)s1 (stereo not drawn),-31.6
18,COc1ccc(CN2CCCCC2c2n[nH]cc2-c2cc(C)no2)cc1 (stereo not drawn),34.1
19,CC1CCN(C(=O)[C@@H]2C[C@H]3OCC[C@H]3N(Cc3ccoc3)C2)CC1,59
20,COCCN(Cc1ccoc1)C(=O)c1c(F)cccc1F,-6.42
21,Cn1cc(CN2CCC[C@]3(C[C@H](Oc4ccccn4)CO3)C2)cn1,46.4
22,CCNC(=O)[C@@H]1C[C@@H](N)CN1C(=O)c1[nH]c2ccccc2c1CC,11.5

row,SMILES,INHIBITION [%]
1,CCCN1CCCN(C(=O)c2oc(C)nc2C)CC1,2.7
2,CCc1cc(C(=O)N2CCC(c3cc4ncccc4cn3)CC2)on1,20.8
3,COCc1ncc(CN2CCC3(CCNC(=O)CC3)CC2)cn1,-47
4,CNc1ccnc(NCCC(=O)Nc2ccccc2OC)n1,49.7
5,CSc1ccc(CN(C(=O)c2cc(=O)[nH]c(=O)[nH]2)C2CC2)cc1,59.1
6,CC(C(N)=O)N1CCN(c2ncc(Br)cn2)CC1 (stereo not drawn),21.8
7,CC(C)=CCN1C(=O)[C@@H]2CC[C@H]1CN(c1ncccc1C(N)=O)C2,49.7
8,Cc1ccccc1C(=O)N1CCO[C@H]2[C@H](OCCN(C)C)CC[C@@H]21,-0.371
9,c1cc(CN2CCCC(c3noc(C4CC4)n3)C2)no1 (stereo not drawn),51.6
10,COc1ccc(-n2ccc(C(=O)NCCN3CCCC(C)C3)n2)cc1 (stereo not drawn),62.1
11,Cc1c(C(C)NC(=O)Nc2ccccc2F)cnn1C (stereo not drawn),61.9
12,COCc1cc(NCCc2ccccn2)n2nccc2n1,26.6
13,CC1CN(C)CCN1C(=O)c1cnc2onc(CC(C)(C)C)c2c1 (stereo not drawn),53.9
14,COc1ncc(C(=O)NCc2ccccc2)cn1,64.2
15,O=C1CCCC2(CCN(C(=O)c3ccccn3)CC2)N1,17.4
16,CC(C)c1nn(C)c(N(C)C)c1CNCc1ccc(N(C)C)nc1,13.5
17,CCC(CO)N(Cc1ccccn1)Cc1ccc(-c2ccn[nH]2)s1 (stereo not drawn),47.2
18,CSCC(=O)N1CCOC(c2nc(C)n[nH]2)C1 (stereo not drawn),36.8
19,CC(=O)N[C@@H]1CN(C(=O)c2cc3sccc3[nH]2)C[C@H]1c1ccc(C)o1,-7.94
20,O=C(c1cnccn1)N1CCN(Cc2cccnc2)c2ncccc2C1,11.5
